These results are taken from PubChem BioAssay (Tox21).

Molecules are shown by their SMILES. The source made the active and inactive calls. The call rests on the fitted dose curve; in most records, active means well fitted cell-killing curve with a large enough effect in the repeat runs; inconclusive means weak or mixed curves, or effect the other way; inactive means flat fitted curve, though single readings scatter.
On the % scale 0 is the no-effect control and ±100 the full control effect.

This test in a line: qHTS assay to identify small molecule HDAC inhibitors - cell viability counter screen (AID 1259365). Further: nearly all actives have a fitted effect of over 50% in size. Particulars: HCT-116 viability, CellTiter-Glo ATP luminescence, 2 h; series mostly up to 92.4 µM; activity change, negative = cytotoxicity: at the top concentration. The source says:
U.S. Tox21 Program National Center for Advancing Translational Sciences [NCATS] NIH Chemical Genomics Center [NCGC] U.S. Environmental Protection Agency [EPA] National Institutes of Environmental Health Sciences [NIEHS] National Toxicology Program [NTP] U.S. Food and Drug Administration [FDA] Tox21 Assay Overview: Histone deacetylases (HDACs) are a group of epigenetic enzymes that regulate gene expression by histone deacetylation. HDACs are capable of introducing epigenetic modifications and such aberrations contribute to the onset and progression of several human diseases, thus making HDACs a popular therapeutic target. For identifying endogenous class I/II HDAC inhibitors a homogenous, luminogenic HDAC I/II cell based assay was used to measure the relative activity of class I and II HDACs from cells. Wild type HCT-116 cells were used to screen Tox21 compound libraries for identifying class I/II HDAC inhibitors.
Tox21 Assay Protocol Summary: HCT-116 cells were dispensed at 1,500 per well in 5uL of culture medium into white solid bottom 1536-well plates (Greiner Bio-One, Monroe, NC) using a Multidrop Combi (Thermo Scientific, Waltham, MA) dispenser. The assay plates were incubated at 37 C and 5% CO2 for an overnight, and then 23nL of compounds dissolved in DMSO and positive control were transferred using a Pintool station (Wako, San Diego, CA). The assay plates were incubated at 37C and 5% CO2 for 2hr. After compound treatment, 4uL of CellTiter-Glo reagent (Promega Corporation, Madison, WI) was added to each well of the assay plates using Flying Reagent Dispenser (FRD, Aurora Discovery, San Diego, CA) and incubated the assay plates at room temperature for 30min. The luminescence signal was quantified using a ViewLux plate reader (Perkin Elmer, Shelton, CT).
(In qHTS, concentration-response curves come from the screen itself.)
Turning to `Fc1ccccc1[C@@H](F)COC1CCC(Nc2ncnc3[nH]ncc23)CC1` (stereo not given in full), the “activity change, negative = cytotoxicity” value is 7.8% (inactive).

As for `CCn1nc(C)c2c1C(=O)NCC(c1ccc(O)cc1)=N2`, the “activity change, negative = cytotoxicity” value was 0.102% (inactive).

For `O=C1NCCN1`, the “activity change, negative = cytotoxicity” value was -0.493% (inactive).

With `CCCCCCCCCCOS(=O)(=O)O`, the “activity change, negative = cytotoxicity” value was 9.67% (inactive).

In the case of `N#C[C@@H]1C[C@@H]2C[C@@H]2N1C(=O)[C@@H](N)C12CC3CC(CC(O)(C3)C1)C2`, the “activity change, negative = cytotoxicity” value is 0.721% [at 42.5 µM] (inactive).

As for `CCCCCCCCCCCC[N+](C)(C)CCCS(=O)(=O)[O-]`, the “activity change, negative = cytotoxicity” value is 0.933% (inactive).

Turning to `CC1=NN(c2ccc(C(=O)O)cc2)C(=O)C1`, the “activity change, negative = cytotoxicity” value was 0.922% (inactive).

Take `O=C(C(=O)c1ccccc1)c1ccccc1`: the “activity change, negative = cytotoxicity” value is -4.47% (inactive).

On to `Cc1oncc1C(=O)Nc1ccc(C(F)(F)F)cc1`, for which the Potency entry is “inactive”.

Take `CC(C)CCCCCOC(=O)CCCCC(=O)OCCCCCC(C)C`: the “activity change, negative = cytotoxicity” value was 2.12% (inactive).

Regarding `CCOC(=O)c1ccccc1OC`, the “activity change, negative = cytotoxicity” value was -1.17% (inactive).

With `O=c1[nH]c2ccc(S(=O)CCN3CCC(Cc4ccc(F)cc4)CC3)cc2o1` (stereo not given), the “activity change, negative = cytotoxicity” value was 1.09% (inactive).

Consider `CCCCCCCCCOC(C)=O`, for which the “activity change, negative = cytotoxicity” value was -7.5% (inactive).

For `CN1CCN(CCCN2c3ccccc3Sc3ccc(S(=O)(=O)N(C)C)cc32)CC1`, the “activity change, negative = cytotoxicity” value was -9.88% [at 42.5 µM] (inactive).

As for `Cc1nc2ccccc2s1`, the “activity change, negative = cytotoxicity” value was 1.47% (inactive).

As for `c1ccc(COCc2ccccc2)cc1`, the “activity change, negative = cytotoxicity” value was -4.31% (inactive).

As for `CCOC(=O)C(C)Oc1ccc(Oc2nc3ccc(Cl)cc3o2)cc1` (stereo not given), the “activity change, negative = cytotoxicity” value was -4.13% (inactive).

For the molecule `CCCOCCOCCO`, the “activity change, negative = cytotoxicity” value is 0.726% (inactive).

Turning to `c1cnc2c(n1)CCCC2`, the “activity change, negative = cytotoxicity” value was -0.207% (inactive).

Consider `CC1CC(O)CC(C)(C)C1` (stereo not given), for which the “activity change, negative = cytotoxicity” value was 3.85% (inactive).

Consider `O=C(N/N=C/c1ccc([N+](=O)[O-])o1)c1ccc(O)cc1`, for which the “activity change, negative = cytotoxicity” value was -8.96% [at 42.5 µM] (inactive).

Turning to `CCCc1c(OCCCOc2ccc(OCC(=O)O)cc2)ccc(C(C)=O)c1O`, the “activity change, negative = cytotoxicity” value was -1.03% (inactive).

Take `C=CC(=O)NCOCC(C)C`: the “activity change, negative = cytotoxicity” value is 7.85% (inactive).

For `OC(CCCN1CCCCC1)(c1ccccc1)c1ccccc1`, the “activity change, negative = cytotoxicity” value is 2.36% [at 42.5 µM] (inactive).

For the molecule `CCC(C(=O)OCCN(CC)CC)c1ccccc1` (stereo not given), the “activity change, negative = cytotoxicity” value is 1.46% [at 42.5 µM] (inactive).

As to `OC/C(Br)=C(\Br)CO`, the “activity change, negative = cytotoxicity” value was -5.77% (inactive).

In the case of `C=CCOC(=O)/C=C\C(=O)OCC=C`, the “activity change, negative = cytotoxicity” value was 5.66% (inactive).

For `CC(C)(CCl)c1ccccc1`, the “activity change, negative = cytotoxicity” value was 5.16% (inactive).

On to `CO[C@H]1C=CO[C@@]2(C)Oc3c(C)c(O)c4c(O)c(c5c(c4c3C2=O)=NC2(CCN(CC(C)C)CC2)N=5)NC(=O)/C(C)=C\C=C/[C@H](C)[C@H](O)[C@@H](C)[C@@H](O)[C@@H](C)[C@H](OC(C)=O)[C@@H]1C`, for which the “activity change, negative = cytotoxicity” value is -13.5% (inactive).

In the case of `C=CCNc1nc(NCC=C)nc(N2CCN(C(c3ccc(F)cc3)c3ccc(F)cc3)CC2)n1`, the “activity change, negative = cytotoxicity” value is -4.24% [at 42.5 µM] (inactive).

`CCCCN(CCCC)C(=S)SSC(=S)N(CCCC)CCCC`: the “activity change, negative = cytotoxicity” value was 6.19% (inactive).

`Cc1ccc(S(=O)(=O)NC2CCCCC2)cc1`: the “activity change, negative = cytotoxicity” value was -3.98% (inactive).

Turning to `CCCCCCCCCCCC[N+](C)(C)CC(=O)[O-]`, the “activity change, negative = cytotoxicity” value was -5.52% (inactive).

On to `[O]=[Bi]`, for which the activity change, negative = cytotoxicity is -2.43% [at 8.39 µM] (inactive).

As for `C=CCCCCCCCCCCCCCCCC`, the activity change, negative = cytotoxicity was -1.22% [at 8.39 µM] (inactive).

For `Nc1ccc(C(=O)OCCCOC(=O)c2ccc(N)cc2)cc1`, the “activity change, negative = cytotoxicity” value was 3.88% (inactive).

As for `CC(C)(C)CC(C)(C)c1ccc(OCCO)cc1`, the “activity change, negative = cytotoxicity” value is -4.94% (inactive).

For the molecule `CCCCOC(=O)CCS`, the “activity change, negative = cytotoxicity” value is -3.25% (inactive).

On to `CC(=O)OCC(=O)[C@H]1CC[C@H]2[C@@H]3CCC4=CC(=O)CC[C@]4(C)[C@H]3CC[C@]12C`, for which the “activity change, negative = cytotoxicity” value was -0.5% [at 42.5 µM] (inactive).

Turning to `NC(=O)Nc1ccc(Cl)c(Cl)c1`, the “activity change, negative = cytotoxicity” value was 13.7% (inactive).
